Reference: the supplement of paper PMC12632987
The full ranking holds about 4,500 sequences; the median of “median log2 fold change of GCK-ALFA target abundance (FLAG IP / Myc IP barcode read proportion)” is about 0.078, and the lowest 2% start at about -0.6. Many of the other results were omitted from the sample, so the lowest values are more common in it than they were.

B1: GBRAP_128_3472 (protein)
chain: GVEEVRKWTKEVMEKMKTADDEEFRELATELAERLLTLPLEEVEAAVEVIKEHLPELTAEKLEILAEVLREARPQATPEKAALFADVESEALLLAEELEE
B2: GBRAP_52_5855 (protein)
chain: SKEKMRKLAEELLKLKLAGKEEELEKKVKELVATLSEEEILELLKELAELAKKANKEEAEAIAEVAELLADEAEKAGFDEDELSYELAKVYAAAYKVLQK
B3: GBRAP_35_5567 (protein)
chain: SFDETTAEMMVNTIEALTEAVEDIDPETLKTITEQITKAAKKVIEEIKDNKEALEKIKKALEKLLKALEKRGLDDPNVKAAAEAVKEAIKEAEKAIKEAE
B4: GBRAP_52_6372 (protein)
chain: REAEARAIVDELLALAEAGDEEGVEALVREVLASGDGALQAAVLREIRRRLEARDHPDPEALLRLAAIVADEVLEAEVDSPEVWAALTALAAAALALERA
B5: GBRAP_160_4778 (protein)
chain: SEKVEELKKSIEEAKEEILESIDTESPEETIIVVKGETGLILAEAYELEIDNDELEDALDEIGDELIEEMKKNKNASKEELKKIVEEYTEKALKKIEELT
B6: GBRAP_43_5750 (protein)
chain: MEEIIEGHVDFALLAAEDPNISEEQKLKIAKDTFDILADENISLPEESSKLTEALAKSLSLEQLKELLAHLKELAKKYPELKELFDKNSKIIEEAIKKLE
B7: GBRAP_80_6795 (protein)
chain: AEERLKKALEEIEKLDKELAKKVKEIVEIAREMGVSTEDLADFAEAIAELLKLDKEKARELVEELKEELEELKKEGNKAEAEAAVRVYAGEALLEVEELE
B8: GBRAP_160_4201 (protein)
chain: SEKVEKVIRLLREETERVIAEVPELSREEVANLADVEYGSVLMEAVELGIENDEILDTIADAADEIRRFLEENRDASVEEIKRGIREITERAIEEIKKIA
B9: GBRAP_160_4006 (protein)
chain: SEEAEKLIKEIKEIFEELKKDIEGLTPEERLTLAKGYAGEILQLAESSKVISDEAVDKIAEILDEFLEELEKNKNAPLEYWKKLIEETLKKIEEVIKEDS
B10: GBRAP_43_5749 (protein)
chain: DEELVAGAVEFTLLAAEDPSISPETVLRAFKATLDLIADTGVRLEEELVAAAAAVAKRLSPEQVEALIEHIKELAAASPEVKETFEAAEEVLRAELAKRR
B11: GBRAP_150_3886 (protein)
chain: DLETALTIASSALDILEATIEDGPKLLEHALKLTKALVDEVKDFSEELQKLAKEALKKIEEAIKLVKAGGKPEEIKKLLEEAAKLLEELEKLLEKKIEEE
B12: GBRAP_52_5963 (protein)
chain: MEARMEALLDELLALRRAGDEAGAEALAREIAETLDDEELRLLGDVLVARIRASDLETAELLLDLAIMLADVLEELGRDPRLASDLLGRAAAAAYALEQA
B13: GBRAP_83_6915 (protein)
chain: MKEITVAAVGDHIDEAFDAAIDLKKEGVEKIIVEAIIKPEEVPRLLEAVKRALEAGVNLELEVFLEGATEEEAEEVEKKLKEIAKEAGKEVKVTVEVIEP
B14: GBRAP_9_7146 (protein)
chain: MEEMVEKIREVMEDAFEEVREIVPEEVKPLVDELREEALKRFEEVVADKSKTKEEIREAAKELIEEFTERVSEKVSPEIAKMVEAIGLTAKLEIEEIYEE
B15: GBRAP_11_2904 (protein)
chain: KKEKLEKLAELLKKAVALLKELLAKGTDDEKLHAEALKVAEEALKLAKEVLDESDVELAEEAVELLKQAKADPANAAQYVQQALAIFSVLEGQVLLKIEE
B16: GBRAP_96_7096 (protein)
chain: MLEEAEALVRELIAALDTDPERARALAERLLEFPVEVVTEAIVRVVKDPADAAKLAELLLELGDEKAEEVLLEAAEKAPGDISKAIIDAMQAYEEAKEAA
B17: GBRAP_184_5075 (protein)
chain: SVREETIRVENVEEARAKMAALAERVRDHRGDLVVLVEMPEADLEIMRAVLEGLAAILAAGYARRVTVGFDAEVTEEQVDEAVALADRLGVNVVLPLKEE
B18: GBRAP_125_3111 (protein)
chain: DMEEVLEALAIVLRALGFDDDEIEEALELARRYGIKGTMIAVALAEGYEEVADLLEKLTEEEVKQALLETAAAIKANPELTPEEVKELLEEVLKKLLAAS
B19: GBRAP_160_4005 (protein)
chain: SAEIEALIKEIEELVKETKEWMKGLSPEERLTLARGMVGEIIQLAIDSPAVSDETEDKIAEIGDETIARLEANANASLEVWEKILDDYLEKVKELLKSDE
B20: GBRAP_11_2908 (protein)
chain: KKEKLKEAAKLAEKAAKLIEQLIKNGADDKELWAEAEKAAEELLKLAKEYLDESTVELAEYALELLKKAQADPKNAQQYLNEALATVRVILGQILLAIEE
B21: GBRAP_78_6697 (protein)
chain: EVEELLEKALELLDQALKLSKQLPEDLRNEVTYHLVEAITDLEEAIEEGADLEELKEALEHLDKAIALVKANDTPLTQPLLKLLTEAKKLLEEAIKKLEE
B22: GBRAP_125_3109 (protein)
chain: SEDELLAALRALARALGFSEEEAEEAAELARRFSLRQTLYAIFLAEGEEELADLVEQLTEEQARAALAALAAWLAAHPDATKEEVLAQARAILEAELARA
B23: GBRAP_9_7186 (protein)
chain: MQEKKEKILEEVKEELELAIEVAPEEYKELIKEKTEEVLKELEKAVKDENTTLEELLKKLEELFEKLIEIAKKNVPKETYLQIEAILGTAILSAEEIIEE
B24: GBRAP_26_5464 (protein)
chain: MEEAFREASDRVDEIAAKLSNPEAAAAVRAEADTILLELEERIEAGEDIEKAVKEAEEEFLKEAREIGKEEGLPEEEIERLEKELSEVFKELEERLKKAK
B25: GBRAP_160_4037 (protein)
chain: NEKLKKLKKFAEEVFEEAKELVEGTSVEEAAVIIDVAAGEIIMEAVELGIDDDELEDFIDEIGDEAVAYLLAHPDLSEEEIKELIEEAREKVLEKIDEAE
B26: GBRAP_160_4038 (protein)
chain: NEKLEKLAKFAEEVFKEAEELIKGTTVEEAAVIVDVATGEIIMEAVELGIDNDELEDFIDEIGDEAVAYLLAHPDLTEEEIQALVKEAKEKILKKIKEAS
B27: GBRAP_52_6009 (protein)
chain: MREELRERLEEALALVRAGRLEEARALVTELVESLDEEELELLIELLAEMAREAAPEDFDAVWTLAELVAEEMRRAGKDEVLADLLEARVAAALYEAEQR
B28: GBRAP_52_5877 (protein)
chain: MLEEAVKLLEEAVKAKKEGKEKELKEILKKIVEEFSEETILAAVKKLAEKVLTKSLEEAEAFYETVELLSDILLEAGKSEEIASLMEAIAGATLYTVEQK
B29: GBRAP_11_2629 (protein)
chain: KKEILKKKAELAKKLAEKVEKLLKEGVDNEELLKEIEKLLKEIAELTEKYGTEADKSLVEVAKELFEEAKKDKENKEKYLKELLAAAKVLEGDYLLEIEE

Molecular target: GABARAP, O95166
Assay: median log2 fold change of GCK-ALFA target abundance (FLAG IP / Myc IP barcode read proportion) (log2 ratio); each designed protein is fused to an ALFA-tag nanobody in HEK293 cells to bring the named protein to FLAG-tagged glucokinase (GCK); Myc marks an untargeted standard; higher = target protein stabilised (more abundant)
Settings: target protein: 3xFLAG-MCP-GCK-ALFA reporter; HEK293 landing pad (RPLP)
How it was run: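 Binders fused to an ALFA nanobody were recombined as a library into HEK293 landing-pad cells, which were induced with 2 μg mL^−1 doxycycline and then transfected to express a FLAG-tagged target and a Myc-tagged standard. After 48 h, circular RNA barcodes recovered by anti-FLAG and anti-Myc immunoprecipitation of lysates were reverse transcribed, amplified and sequenced. Each binder's target abundance is the median log2 ratio of FLAG to Myc barcode read proportions, from barcodes present at ≥10^−7 in both replicates, binders carrying ≥3 barcodes per replicate, a 10^−6 pseudocount and pooled replicates.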

Sequence of GABARAP, O95166 (O95166 whole entry, the tested form may be a part): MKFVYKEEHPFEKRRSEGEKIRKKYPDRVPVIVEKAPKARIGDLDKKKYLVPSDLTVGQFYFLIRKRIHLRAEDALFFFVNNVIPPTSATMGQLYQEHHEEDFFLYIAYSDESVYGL

| Binder | median log2 fold change |
| --- | --- |
| B1 | 0.00124 |
| B2 | -0.0898 |
| B3 | 0.378 |
| B4 | -0.638 |
| B5 | 0.139 |
| B6 | 0.475 |
| B7 | 0.0713 |
| B8 | -0.204 |
| B9 | -0.00151 |
| B10 | 0.142 |
| B11 | 0.00752 |
| B12 | -0.635 |
| B13 | 0.19 |
| B14 | 0.209 |
| B15 | 0.354 |
| B16 | 0.123 |
| B17 | 0.0908 |
| B18 | -0.903 |
| B19 | 0.201 |
| B20 | 0.209 |
| B21 | 0.0855 |
| B22 | -0.77 |
| B23 | -0.362 |
| B24 | 0.274 |
| B25 | -0.581 |
| B26 | -0.621 |
| B27 | -0.0383 |
| B28 | 0.168 |
| B29 | 0.182 |
